Assay outcomes: PubChem, National Center for Advancing Translational Sciences (NCATS)
TRHR ag: qHTS for Small Molecule Agonists and Allosteric Enhancers of Human TRH Receptor: Primary Screen for Agonists. activation, % at 2 µM. TRHR cells, calcium flux fluo-8, FDSS agonist mode. Thyrotropin-releasing hormone receptor (Homo sapiens), P34981. 360,000 tested, 0.18% active; further: 0% is about no effect
Target sequence (P34981 whole entry, looked up): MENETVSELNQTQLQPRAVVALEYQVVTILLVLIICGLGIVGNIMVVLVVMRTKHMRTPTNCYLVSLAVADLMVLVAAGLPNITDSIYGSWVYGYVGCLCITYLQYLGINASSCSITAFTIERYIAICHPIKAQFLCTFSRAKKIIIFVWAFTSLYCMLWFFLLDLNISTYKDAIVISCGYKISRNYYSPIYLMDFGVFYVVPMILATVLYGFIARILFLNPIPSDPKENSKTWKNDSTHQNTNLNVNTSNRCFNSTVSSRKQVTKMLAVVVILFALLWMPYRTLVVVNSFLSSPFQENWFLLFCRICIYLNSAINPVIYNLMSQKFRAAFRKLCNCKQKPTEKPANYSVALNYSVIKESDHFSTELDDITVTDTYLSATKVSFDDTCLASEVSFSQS
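TRHR-expressing cells, plated overnight in medium with 10% serum, were loaded with fluo-8 calcium dye at room temperature. After a 10 s baseline, library compound was pin-added and calcium release was recorded kinetically (ex 480/em 530) as agonist response.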
D1 antag: Antagonist of Human D 1 Dopamine Receptor: qHTS; 360,000 tested, 3.2% active; activity change, negative = inhibition, % at 10 µM; HEK293 TREx D1 cells, calcium flux, dopamine EC80; hits give low values; D(1A) dopamine receptor (Homo sapiens), P21728; in the data active means activity change below about -30%; further: on the % scale 0 is the no-effect control and ±100 the full control effect
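After overnight tetracycline induction at 30 C, force-coupled D1 HEK293 cells took up a no-wash calcium dye at room temperature. Compounds were added and monitored 180 s, and the response to EC80 dopamine was then recorded.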
D1 ag: Allosteric Agonists of the Human D1 Dopamine Receptor: qHTS. HEK293 T-REx D1 cells, calcium flux, agonist mode. 360,000 tested, 1% active. activation, % at 2 µM. D(1A) dopamine receptor (Homo sapiens), P21728; further: 0% is about no effect
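Agonism was scored from calcium flux recorded over 180 s (1 read/s) after pintool compound addition, following a 10-cycle baseline. Cells were inducible force-coupled HEK293 TREx D1, plated overnight at 30 C and loaded with no-wash calcium dye.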
D1 PAM: Potentiators of Human D1 Dopamine Receptor: qHTS. potentiation, % at 10 µM. AID 504651, 2011. D(1A) dopamine receptor (Homo sapiens), P21728. 360,000 tested, 0.036% active. HEK293 TREx D1 cells, calcium flux, dopamine EC20 potentiation; in the data active means potentiation above about 30%; further: 0% is about no effect
TRHR enhancer: qHTS for Small Molecule Agonists and Allosteric Enhancers of Human TRH Receptor: Primary Screen for Enhancers; AID 493056, 2011; enhancement, % at 2 µM; TRHR cells, fluo-8 calcium fluorescence, EC20 TRH enhancement; 360,000 tested, 0.66% active; Thyrotropin-releasing hormone receptor (Homo sapiens), P34981; in the data active means enhancement above about 30%; further: 0% is about no effect
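Enhancer read-out: after compound pinning and an initial kinetic agonist-mode read, an EC20 of TRH (10 nM final) was injected and fluo-8 calcium signal (Ex 480/Em 530) followed at 1 s/cycle for 100 cycles in TRHR-expressing cells.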
GRP78 ERSR act: qHTS for Inducers of the Endoplasmic Reticulum Stress Response (ERSR) in Human Glioma: qHTS | U87-MG GRP78 promoter luciferase reporter, 16 h | Potency, µM, inactives show at the highest dose activation, hits mostly activators | 420,000 tested, 0.02% active; active means well fitted activation curve with a large enough effect; further: potency means the concentration at half of the fitted maximal effect; series mostly up to about 76 µM; % of control where 0% means no effect; nearly all actives have a fitted effect of over 35% in size
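Stably transfected U87-MG glioma cells carrying a GRP78-based luciferase sensor; 16 h compound incubation. Luminescence end-point read 10 min after Bright-Glo addition at room temperature.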
Numbers without * were called inactive; . = no result shown; ! = repeats disagree. The list is not random: actives were taken first. Their share in the collection is about 4%. Unless noted, no stated cut-off is given here; in the data, active means activation above about 30%; inactive means the rest.

SMILES	TRHR ag	D1 antag	D1 ag	D1 PAM	TRHR enhancer	GRP78 ERSR act
CCOC(=O)C1(CCOc2ccccc2)CCN(Cc2cccc(OC)c2O)CC1	1	-45*	13	-7	2	-2%
CC(C)(C)OC(=O)n1cc(/C=N/NC(=O)c2ccco2)c2ccccc21	-1	-5	3	-2	31*	18%
CCOc1ccc(N(C(C)C(=O)NN=C2CCCCCCC2)S(C)(=O)=O)cc1 (configuration not stated)	-1	-33*	0	-8	6	-6%
O=c1[nH]c(-[n+]2ccccc2)c(/C=N/NC([S-])=Nc2ccccc2)s1	56*	-3	174*	-1	3	-5%
NCc1ccccc1CS(=O)(=O)N1CCOCC1	.	.	.	.	.	-4%
O=C(NCc1ccon1)C1CCC(=O)N(Cc2cccc(C(F)(F)F)c2)C1 (configuration not stated)	2	7	0	-7	2	1%
COc1ccccc1C(=O)N/N=C/C(C)=C/c1ccccc1	0	-64*	7	-2	-5	4%
Cc1cc(C)n(Cc2ccc(C(=O)Nc3ccc(Br)cc3C)o2)n1	0	3	2	1	-3	-3%
CCCCCSc1nnc2c(n1)OC(c1ccc(C)s1)N(C(C)=O)c1ccccc1-2 (configuration not stated)	0	15	1	2	8	4%
Cc1ccc(OCC(=O)Nc2ccc(OCc3cc(=O)n4ccsc4n3)cc2)cc1	-1	3	144*	1	-4	-1%
O=C(/C=C/c1ccc2c(c1)OCO2)NCCSCc1ccc(Cl)cc1	2	-26	11	-9	-1	-3%
Cc1ccc(-n2c(CCC(=O)O)ccc2-c2cccs2)cc1Cl	-1	-57*	16	-1	26	0%
Cc1ccc(OCCCCn2c(CCNC(=O)C3CCCCC3)nc3ccccc32)cc1	.	.	.	.	.	-3%
Cc1ccc(Cl)cc1N1CCN(c2ncnc3onc(C)c23)CC1	1	-9	7	0	23	-5%
CCOc1cccc(-c2c(C(=O)N/N=C/c3ccsc3)nnn2-c2nonc2N)c1	3	45	72*	30	29	-3%
O=C(Nc1nonc1-c1ccc(Cl)cc1)c1ccccc1	-1	-29	1	-9	22	-3%
COc1ccc(-c2cc(C(F)(F)F)n3nc(C(=O)Nc4cccc(Cl)c4C)cc3n2)cc1	1	-8	0	-4	39*	-2%
COc1ccc(-c2cc(C(F)(F)F)nc(SCC(=O)Nc3ccc(O)cc3)n2)cc1OC	-1	-14	0	-1	9	-1%
C=C[C@H](CC(C)C)N(Cc1ccccc1)S(=O)(=O)N(Cc1ccccc1)[C@H](C=C)CC(C)C	.	.	.	.	.	-4%
Cc1nc(SCC(=O)N(C)C2CCS(=O)(=O)C2)c(C#N)c(C)c1C (configuration not stated)	0	5	0	3	1	-2%
O=[N+]([O-])c1cccc(-c2ccc(/C=N/Nc3nc(N4CCCCC4)nc(N4CCCCC4)n3)o2)c1	-1	3	5	1	-2	-6%
Cc1ccc(C(=O)OCC(=O)Nc2cccc(S(=O)(=O)N3CCCCC3)c2)o1	0	-7	10	2	-8	-2%
O=C1Nc2ccc(Br)cc2C1(O)c1ccccc1 (configuration not stated)	0	-4	5	-11	3	-5%
Cc1ccc(NS(=O)(=O)c2ccc3c(c2)OCCCO3)cc1S(=O)(=O)N1CCOCC1	1	-35*	2	-8	0	-5%
CC(=O)Nc1ccc(NC(=O)/C=C/c2ccc3c(c2)OCO3)cc1	1	4	1	-2	-2	2%
